Here are results for 40 molecules from PubChem BioAssay (NCI).

Compounds without any hit were thinned out: in the full panel of roughly 83,000, 20% have a hit.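 Growth was measured after 48 h exposure to one concentration of compound in 96-well plates. Values under 10 count as active.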 The source made the active and inactive calls.

The experiment relates to HL-60(TB) leukemia. Kind of experiment: NCI-60 one-dose screen, 48 h (100 = growth as untreated, 0 = no growth, -100 = all killed). The settings on record: 10 µM unless noted.
For `CN1CCC(CNc2ccc3ncc(-c4cccc(OC(F)(F)F)c4)n3n2)CC1`, the growth is -37.1% (active).

As to `CC(C)[C@H](CO)Nc1nc(Nc2ccc(C(=O)NCCNS(=O)(=O)c3cccc4c(N(C)C)cccc34)c(Cl)c2)c2ncn(C(C)C)c2n1`, the growth was -36.7% (active).

For the molecule `Cc1ccc(S(=O)(=O)/C(=C\c2ccc(Cl)cc2)C(=O)c2ccccc2)cc1`, the growth was 97.1% (inactive).

On to `O=C(/C=C/c1ccc[nH]1)c1ccc(-n2ccc(C(F)(F)F)n2)c(F)c1`, for which the growth was -11.3% (active).

With `Oc1ccccc1N=Cc1c(O)ccc2ccccc12`, the growth is 8.97% (active).

For `O=C(NCCCl)Nc1ncccc1OCc1ccccc1`, the growth was 90% (inactive).

As for `CCCCSc1cc(C)nc(N)n1`, the growth was 96.6% (inactive).

For the molecule `CC(=O)Oc1cccc(OC(C)=O)c1OC(C)=O`, the growth was 103% (inactive).

Take `CC(=O)OCCOc1cc(Cl)c(Cl)cc1Cl`: the growth was 77.3% (inactive).

As for `CCCCCCCCCCCC(=O)NCCC[N+](C)(C)CC(=O)[O-]`, the growth was 101% (inactive).

Turning to `c1ccc(Oc2c3ccccc3nc3ccccc23)cc1`, the growth is -16.4% (active).

Take `c1ccc(CNCCNCc2ccccc2)cc1`: the growth was 105% (inactive).

As to `COc1ccc(-c2cc(-c3ccc(Cl)cc3)nc(SCCCC(=O)NO)n2)cc1OC`, the growth is -32.4% (active).

Regarding `CCCCNCCCN(CCCC)CCCNCCCC`, the growth was 98.5% (inactive).

For `CC(=O)/C(Br)=C/c1ccc(Br)o1`, the growth was -18.8% (active).

As to `Nc1nnc(-c2ccc3ccccc3c2O)o1`, the growth was 102% (inactive).

`COc1ccc(C2=NNC(c3sc(Cl)nc3Cl)C2)cc1` (stereo not given): the growth is 85.8% (inactive).

Turning to `O=C(Nc1ccc(N2CCCCC2)c(Cl)c1)c1ccc(Br)o1`, the growth is 46.3% (inactive).

As to `N#CCc1csc(Cc2ccccc2)n1`, the growth is 95.7% (inactive).

On to `COc1ccc(-c2nc(-c3ccccc3)c(-c3ccccc3)[nH]2)cc1OC1CCCCC1`, for which the growth is 97.6% (inactive).

For the molecule `COc1ccc(OC)c(N(CCN2C(=O)c3ccccc3C2=O)C(=O)CCl)c1`, the growth was -63.3% (active).

With `Clc1nc(Cl)c2ncn(CCOCCn3cnc4c(Cl)nc(Cl)nc43)c2n1`, the growth is -70.6% (active).

As to `COc1cc(N)c2nccc(C)c2c1OC`, the growth was 96.2% (inactive).

In the case of `NCCCNc1nc2ccccc2c2c(=O)c3cc(OC(F)(F)F)ccc3sc12`, the growth is -41.5% (active).

For the molecule `O=C(CCc1nnc2sc(OCc3ccccc3)nn12)c1nc2ccc([N+](=O)[O-])cc2[nH]1`, the growth is 97.9% (inactive).

In the case of `CSc1nc(-c2cc3ccccc3o2)cc(-c2ccc(Cl)cc2)c1C#N`, the growth is 126% (inactive).

Take `C=C(C)[C@@H]1CC[C@]2(C(=O)NC3CCCCC3)CC[C@]3(C)[C@H](CC[C@@H]4[C@@]5(C)CCCNC(C)(C)[C@@H]5CC[C@]43C)[C@@H]12`: the growth was 23.7% (inactive).

In the case of `O=C(Nc1ccccc1O)c1ccc(CNc2ccnc(C(F)(F)F)c2)cc1`, the growth was -32.9% (active).

Turning to `Cn1ccnc1C(=O)/C=C/c1ccccc1`, the growth was 8.05% (active).

Turning to `O=S1(=O)OC(c2cc(Cl)c(O)c(Br)c2)(c2cc(Cl)c(O)c(Br)c2)c2ccccc21`, the growth was 92.4% (inactive).

With `COc1ccc(C2C3=C(COC3=O)N(CCO)c3cc4c(cc32)OCCO4)cc1OC` (stereo not given), the growth was 6.34% (active).

For the molecule `CC(=O)c1ccc(Br)c([N+](=O)[O-])c1`, the growth is 122% (inactive).

On to `O=C(/C=C/c1cccc(O)c1)c1ccccc1O`, for which the growth was 66% (inactive).

Consider `Clc1nc(-c2cccnc2)nc2sc3c(c12)CCCCCC3`, for which the growth is 102% (inactive).

Take `COc1ccc(C(=O)CSc2nc(-c3cc(OC)ccc3OC)cc(-c3ccc(Cl)cc3)c2C#N)cc1`: the growth was 106% (inactive).

Regarding `COc1ccc(S(=O)(=O)NCCCNc2nccc(-n3ccc4cccnc43)n2)cc1`, the growth is 104% (inactive).

With `Cc1nc2ccc(Cl)cc2n1C`, the growth was 101% (inactive).

In the case of `Oc1ccc(O)c(-c2ccccc2)c1`, the growth is 35.4% (inactive).

Turning to `COc1ccc(C(=O)C/C(=C\c2ccc(Cl)cc2)C(=O)NCc2ccccc2)cc1`, the growth was 73.8% (inactive).

On to `Clc1ccc2c(NCCCN3CCN(c4nc(-n5ccnc5)nc5ccccc45)CC3)ccnc2c1`, for which the growth is 52.7% (inactive).
